Molecules are shown by their SMILES.

Here are results for 40 compounds from the supplement of paper PMC7858590.

The test system of the first test is human monocyte-derived macrophages (polarized). Kind of test: cell shape (eccentricity) Z-score vs DMSO control; higher = more elongated, M2-like morphology. The settings on record: 5 µM; 24 h; macrophage state: M1-polarized (IFNg + TNFa), cytokines present during treatment. The procedure: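 Primary-screen hits were rescreened on polarized hMDMs with the differentiating cytokines (IL-4 + IL-13 or IFNg + TNFa) kept in the medium during treatment with compound at 5 uM for 24 h. The eccentricity Z-score vs DMSO wells is averaged over experiments.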
As to `CC(C)[C@]12O[C@H]1[C@@H]1O[C@]13[C@]1(O[C@H]1C[C@H]1C4=C(CC[C@@]13C)C(=O)OC4)[C@@H]2O`, the “cell shape (Z-score)” value came to 5.54. The same measure, in the same setting: the result for `C[C@]12CCC(=O)C=C1CC[C@@H]1C2CC[C@]2(C)C(=O)CCC12` (stereo not given in full) reads -0.101.

`CCCN(CCC)C1CCc2cccc(O)c2C1` (stereo not given): the “cell shape (Z-score)” value was -3.43. With `Cc1sc2c(c1C)C(c1ccc(Cl)cc1)=N[C@@H](CC(=O)OC(C)(C)C)c1nnc(C)n1-2`, the “cell shape (Z-score)” value was -7.72. Same read-out and setting: the result for `CN1[C@@H]2CC[C@H]1C[C@@H](OC(c1ccccc1)c1ccccc1N)C2` (stereo not given in full) reads -3.5; that for `CC[C@@H]1/C=C/C=C/C[C@H](C)[C@H](O)[C@](C)(O)C(=O)[C@H](C)[C@@H](O)[C@H](C)C(=O)[C@H](C)[C@@H](O)[C@H](C)/C=C/C(=O)O[C@H]2[C@@H](C)[C@@H](CC1)O[C@@]1(CC[C@@H](C)[C@@H](C[C@H](C)O)O1)[C@@H]2C`, -9.34; that for `CCOC(=O)c1ncn2c1C1CCCN1C(=O)c1cc(OC)ccc1-2` (stereo not given), 1.88. Same read-out and setting: the result for `O=C1/C(=C/c2ccccc2)C[C@@]2(O)[C@H]3Cc4ccc(O)c5c4[C@@]2(CCN3CC2CC2)[C@H]1O5` reads -6.15; that for `COc1cc([C@@H]2c3cc4c(c(O)c3C[C@H]3COC(=O)[C@@H]32)OCO4)cc(OC)c1OC`, 3.15; that for `CN(C)C(=S)SSC(=S)N(C)C`, -4.6. As to `CCCCCCCCCCCCCC(=O)O[C@@H]1[C@@H](C)[C@@]2(O)[C@@H](C=C(CO)C[C@]3(O)C(=O)C(C)=C[C@@H]23)[C@@H]2C(C)(C)[C@]12OC(C)=O`, the “cell shape (Z-score)” value is -6.25. In the case of `C=C(C)[C@@H]1[C@H]2OC(=O)[C@@H]1[C@]1(O)C[C@H]3O[C@]34C(=O)O[C@H]2[C@]14C`, the “cell shape (Z-score)” value is 0.251. Consider `CCN1C[C@]2(COC)CC[C@H](OC)[C@]34C1[C@H]([C@H](OC)[C@H]23)[C@@]1(OC(C)=O)C[C@H](OC)[C@]2(O)C[C@@H]4[C@@H]1[C@H]2OC(=O)c1ccc(OC)cc1`, for which the “cell shape (Z-score)” value is -6.97.

For `Clc1ccc(C2=CCCC3CCC2N3)cn1` (stereo not given), the “cell shape (Z-score)” value was 9.06.

`O=C1NC(=O)c2c1c1c3ccccc3[nH]c1c1[nH]c3ccccc3c21`: the “cell shape (Z-score)” value stood at 7.76. Turning to `Clc1ccc(C(OCCN2CCCCC2)c2ccccc2)cc1` (stereo not given), the “cell shape (Z-score)” value was -5.91. Consider `COc1cc([C@@H]2c3cc4c(cc3[C@H](OC(C)=O)[C@H]3COC(=O)[C@H]23)OCO4)cc(OC)c1OC`, for which the “cell shape (Z-score)” value is 7.24. With `COc1ccc2c3c([nH]c2c1)[C@H](CC(C)C)N1C(=O)[C@H](CCC(=O)OC(C)(C)C)NC(=O)[C@@H]1C3`, the “cell shape (Z-score)” value was 6.14.

On to `COc1cc2c(c(OC)c1OC)-c1ccc(OC)c(=O)cc1[C@@H](NC(C)=O)CC2`, for which the “cell shape (Z-score)” value was found to be 3.12. For the compound `COc1cc2ccc(=O)oc2c2ccoc12`, the “cell shape (Z-score)” value is 8.59. As for `c1cc2c(c(N3CCNCC3)c1)OCCO2`, the “cell shape (Z-score)” value was -7.3.

For `CCn1cc(C(=O)O)c(=O)c2cc3c(cc21)OCO3`, the “cell shape (Z-score)” value was determined as 3.52.

On to `CC(C)=CC1C(C(=O)OCc2coc(Cc3ccccc3)c2)C1(C)C` (stereo not given), for which the “cell shape (Z-score)” value is 8.88. Consider `C[C@]12CC[C@@H](O)C[C@@H]1CC[C@@H]1[C@@H]2CC[C@]2(C)[C@@H](C(=O)CO)CC[C@@H]12`, for which the “cell shape (Z-score)” value was found to be 3.05. Turning to `COc1cc([C@@H]2c3cc4c(cc3[C@@H](O)[C@H]3COC(=O)[C@H]23)OCO4)cc(OC)c1O`, the “cell shape (Z-score)” value worked out at 3.2.

The test is the same for the next values; noted with them: 5 µM; 24 h; macrophage state: M2-polarized (IL-4 + IL-13), cytokines present during treatment.
As to `O=c1[nH]c2ccccc2n1C1CCN(CCCC(c2ccc(F)cc2)c2ccc(F)cc2)CC1`, the “cell shape (Z-score)” value was -5.52. In the case of `C[C@H]1O[C@@H](O[C@H]2CC[C@]3(CO)C4CC[C@]5(C)[C@@H](C6=CC(=O)OC6)CC[C@]5(O)[C@@H]4CC[C@H]3C2)[C@H](O)[C@H](O)[C@@H]1O[C@@H]1O[C@H](CO)[C@@H](O)[C@H](O)[C@H]1O` (stereo not given in full), the “cell shape (Z-score)” value was -17.5. With `CCN1C[C@]2(C)CC[C@H](O)[C@@]34C2[C@H](OC)C([C@@H]13)[C@@]1(O)C[C@H](OC)[C@H]2C[C@@H]4[C@@H]1[C@H]2O`, the “cell shape (Z-score)” value was -1.79. Same read-out and setting: the result for `Fc1ccc(C(OCCN2CCN(C/C=C/c3ccccc3)CC2)c2ccc(F)cc2)cc1` reads -8.38; that for `CC(C)=CCC[C@]1(C)C=Cc2c(O)c3c(c(CC=C(C)C)c2O1)O[C@]12C(=C[C@@H]4C[C@H]1C(C)(C)O[C@@]2(C/C=C(/C)C(=O)O)C4=O)C3=O`, -10; that for `C(=C\c1ccccc1)/CN1CCN(CCOC(c2ccccc2)c2ccccc2)CC1`, 3.27.

With `CN1C(=O)COc2c(C(=O)NC3CN4CCC3CC4)cc(Cl)cc21` (stereo not given), the “cell shape (Z-score)” value is -3.99. For `COc1cc(Br)c(OC)c2c1C(CN)C2` (stereo not given), the “cell shape (Z-score)” value is 7.42. Same read-out and setting: the result for `CC(=O)O[C@H]1C(=O)[C@@]2(C)[C@H]([C@H](OC(=O)c3ccccc3)[C@]3(O)C[C@H](O)C(C)=C1C3(C)C)[C@]1(OC(C)=O)CO[C@@H]1C[C@@H]2O` reads -9.61.

For the compound `c1ccc2c(c1)[I+]c1ccccc1-2`, the “cell shape (Z-score)” value was -19. With `C=C1[C@@H](C)[C@H]2[C@H](Cc3ccccc3)NC(=O)[C@]23OC(=O)/C=C/[C@H](O)CCC[C@@H](C)C/C=C/[C@H]3[C@@H]1O`, the “cell shape (Z-score)” value was -29.4. For `CCCC[C@@H](C)[C@@H](OC(=O)C[C@@H](CC(=O)O)C(=O)O)[C@H](C[C@@H](C)C[C@H](O)CCCC[C@@H](O)C[C@H](O)[C@H](C)N)OC(=O)C[C@@H](CC(=O)O)C(=O)O`, the “cell shape (Z-score)” value stood at 2.12.

Consider `Cc1c(C(=O)c2cccc3ccccc23)c2cccc3c2n1[C@H](CN1CCOCC1)CO3`, for which the “cell shape (Z-score)” value was -6.47. On the same count and under the same terms, the result for `C[C@@]12C(=O)OC(=O)[C@]1(C)[C@H]1CC[C@@H]2O1` reads -39.6; that for `CC(=O)O[C@H]1CC[C@@]2(C)[C@H](CC[C@@H]3[C@@H]2CC[C@]2(C)[C@@H](C4=CC(=O)OC4)[C@@H](OC(C)=O)C[C@]32O)C1`, -23.5.
